In all, about 310,000 compounds went through this assay and about 14,000 (4.5%) showed an effect of 50% or more. The effect is printed as a negative number. Only a selection was taken, and strong results are over-represented in it overall.
What follows are compounds tested against human ether-à-go-go-related gene (hERG) potassium channel (human, UniProt Q12809) (assay: primary screen, population patch clamp on CHO cells stably expressing hERG; higher = less effect of the substance).
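Also: peak tail current of the secondary pulse compared with the same well before compound.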

human ether-à-go-go-related gene (hERG) potassium channel, sequence (Q12809 whole entry, looked up): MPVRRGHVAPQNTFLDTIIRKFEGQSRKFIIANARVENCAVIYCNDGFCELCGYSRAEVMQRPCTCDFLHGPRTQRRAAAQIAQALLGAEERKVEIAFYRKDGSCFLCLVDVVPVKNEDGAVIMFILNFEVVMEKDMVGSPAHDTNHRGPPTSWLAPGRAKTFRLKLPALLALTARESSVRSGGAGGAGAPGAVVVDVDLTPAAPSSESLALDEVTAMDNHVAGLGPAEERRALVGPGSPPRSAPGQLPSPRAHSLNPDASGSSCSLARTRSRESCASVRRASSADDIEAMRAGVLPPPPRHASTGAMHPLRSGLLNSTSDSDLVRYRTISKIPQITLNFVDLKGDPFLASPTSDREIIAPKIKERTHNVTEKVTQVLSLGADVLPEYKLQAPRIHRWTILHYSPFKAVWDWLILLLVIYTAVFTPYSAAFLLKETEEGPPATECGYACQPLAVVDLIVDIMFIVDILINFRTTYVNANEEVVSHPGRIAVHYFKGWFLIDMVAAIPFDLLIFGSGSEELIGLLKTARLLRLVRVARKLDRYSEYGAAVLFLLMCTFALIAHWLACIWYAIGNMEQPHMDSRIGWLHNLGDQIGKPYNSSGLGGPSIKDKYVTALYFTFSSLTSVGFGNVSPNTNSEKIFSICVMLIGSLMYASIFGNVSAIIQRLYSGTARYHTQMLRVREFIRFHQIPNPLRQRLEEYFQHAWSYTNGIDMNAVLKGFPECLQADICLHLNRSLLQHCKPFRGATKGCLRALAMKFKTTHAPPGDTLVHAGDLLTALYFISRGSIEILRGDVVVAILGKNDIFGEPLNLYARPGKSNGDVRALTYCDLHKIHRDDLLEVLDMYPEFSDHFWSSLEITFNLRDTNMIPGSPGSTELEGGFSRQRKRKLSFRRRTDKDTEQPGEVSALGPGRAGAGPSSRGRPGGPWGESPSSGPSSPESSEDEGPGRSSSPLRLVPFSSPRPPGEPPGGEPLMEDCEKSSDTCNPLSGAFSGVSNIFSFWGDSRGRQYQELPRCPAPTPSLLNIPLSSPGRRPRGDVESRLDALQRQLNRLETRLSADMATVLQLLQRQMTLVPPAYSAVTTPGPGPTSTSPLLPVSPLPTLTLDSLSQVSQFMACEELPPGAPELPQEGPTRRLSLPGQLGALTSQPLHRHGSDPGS

Compound | hERG current change (%, negative = inhibition) at 10uM
CC(C)C(c1nnnn1Cc1ccc(F)cc1)N1CCN(C2CCCCC2)CC1 (stereo not shown) | -61.3%
Cc1ccc(-c2ccc(/C=C3\SC(N4CCOCC4)=NC3=O)o2)cc1 | -64.8%
O=C(NCCCN1CCOCC1)c1cc(Cl)ccc1OCc1ccccc1 | -55.7%
O=C(OCCOc1ccccc1Cl)c1ccc(-n2cnnn2)cc1 | -19.2%
O=C1CCCc2c1cc(C(=O)Nc1ccc(Br)cn1)c(=O)n2-c1ccccc1 | -2.93%
C=C1C(=O)O[C@@H]2C[C@@H](C)[C@@H]3C=CC(=O)[C@@]3(C)[C@@H](OC(=O)CC(=O)O[C@H]3[C@@H]4C(=C)C(=O)O[C@@H]4C[C@@H](C)[C@@H]4C=CC(=O)[C@]43C)[C@H]12 | -38.6%
CCOC(=O)C1CCN(C(=O)CCc2c(C)nc3cc(-c4ccccc4)nn3c2C)CC1 | -78.5%
CCOC(=O)N1CCC(N2Cc3cccc(C(=O)O)c3C2=O)CC1 | -23.6%
Cc1sc2nc(CN3CCCC3)nc(N3CCN(S(=O)(=O)c4cccs4)CC3)c2c1C | -70.7%
CCc1ccc(CN(C)CC(=O)Nc2ccc3c(c2)CCC3)cc1 | 9.39%
O=C(O)C(Cc1ccccc1)n1cnnn1 (stereo not shown) | 7.85%
O=C(c1cccnc1Nc1ccccc1F)N1CCOCC1 | 11.7%
CC(C)=CCN1CCN(Cc2cccnc2)CC1CCO (stereo not shown) | -1.24%
O=C(N[C@H]1CCC(=O)N(CCSc2ccc(Br)cc2)CC1)OCc1ccccc1 | -29.2%
Cc1nc(NC(=O)C2CCCCC2C(=O)O)sc1C (stereo not shown) | 12%
O=C(NCc1ccccn1)c1ccc(Cl)c(S(=O)(=O)N2CCCCC2)c1 | -10.1%
COc1ccc(CCNC(=S)NC2CCN(Cc3ccccc3)CC2)cc1 | -36.9%
O=C(c1ccc([N+](=O)[O-])s1)N1CCN(c2ccccc2)CC1 | -25.8%
CCOCc1cc(CN2CCCC(CNC(=O)c3ccco3)C2)ccc1OC (stereo not shown) | -48.3%
Cc1ccc(C(C(=O)NC2CCCCC2)N(C(=O)CCCC(=O)Nc2ccccn2)c2ccc3c(c2)OCCO3)cc1 (stereo not shown) | -3.99%
O=C(COC(=O)c1ccccc1O)Nc1cc(S(=O)(=O)N2CCCCCC2)ccc1Cl | -9%
Cc1ccc(S(=O)(=O)N2CCOCC2)cc1C(=O)N(C)CCOc1ccc(Cl)cc1 | -64%

Compound | hERG current change (%, negative = inhibition) at 10uM
CCN(C(=O)c1cc2c(=O)n3ccccc3nc2n1C)C1CCCCC1 | 6.65%
CCc1ccc2nc(N(CCCN(C)C)C(=O)c3ccc4c(c3)OCCO4)sc2c1.Cl | -48.3%
CC(=O)Nc1ccc2c(c1)OCCOCCOc1cc(NC(C)=O)ccc1OCCOCCOCCO2 | -2.81%
O=C(NCc1ccccn1)c1cccc(S(=O)(=O)Nc2ccccc2Cl)c1 | -2.4%
COc1cccc(-n2c(Cc3cc(=O)[nH]c(=O)[nH]3)nnc2SCc2cccc(C(F)(F)F)c2)c1 | 15.8%
COc1ccccc1OCCn1c(C)c(C=O)c2ccccc21 | -2.11%
COc1cc(/C=N/NC(=O)CCc2ccccc2)ccc1O | -1.02%
COc1cc2c(cc1NC(=O)c1cccc([N+](=O)[O-])c1)oc1ccccc12 | 1.9%
COc1ccc(NC(=O)CN2CCN(c3ccc(Cl)cc3)CC2)c(OC)c1 | -12.7%
Cc1c(NC(=O)CSc2nnnn2-c2ccc(F)cc2)c(=O)n(-c2ccccc2)n1C | -2.74%
O=C1C(C2=NC(c3ccccn3)C3C(=O)N(c4ccc(Cl)cc4Cl)C(=O)C23)=C(O)c2ccccc21 (stereo not shown) | -4.11%
CC(=O)c1c(C)n(CCCOC(C)C)c2ccc(O)cc12 | -30.4%
Cn1ncnc2c(=O)n(C)c(=O)nc1-2 | -2.67%
Cc1ccc(-n2c(N)cc(=O)nc2SCC(=O)NC2CCCCC2)cc1C | 8.7%
CCC1C(=O)NCCN1C(=O)c1ccc2nc(Cc3cccc(Cl)c3)oc2c1 (stereo not shown) | -18.6%
CCOC(=O)C1C(c2ccc(O)c(OCC)c2)NC(=S)NC1(O)C(F)(F)F (stereo not shown) | -12.5%
COc1ccc(OCC(O)CNC(=O)c2ccc(OC)cc2)cc1 (stereo not shown) | 14.9%
Cc1ccc(N2C(=O)C(CN3CCOCC3)C2c2ccccc2)cc1 (stereo not shown) | -26.5%
CCOCCCNC(=O)c1cc2c(-c3ccc(Cl)cc3)nn(C)c2s1 | 9.31%
CNC(=O)CNC(=O)Nc1ccc(Cl)c(Cl)c1 | 9.11%
O=C(c1ccc(F)c(S(=O)(=O)N2CCOCC2)c1)N1CCN(c2ncccn2)CC1 | -4.06%
CCN(CC(=O)NCc1ccc(Cl)cc1)C(=O)Cc1ccccc1[N+](=O)[O-] | -63.4%

Compound | hERG current change (%, negative = inhibition) at 10uM
c1ccc2oc(-c3[nH]ncc3CN3CCSCC3)cc2c1 | -5.92%
CC(C)c1nnc(NC(=O)C2CCCN2C(=O)Nc2cccc(Cl)c2)s1 (stereo not shown) | -18%
CCN(CC)CCCSc1nc2ccccc2s1.O=C(O)C(=O)O | -31.9%
Cc1oc2cc(O)cc(O)c2c(=O)c1-c1ccc2c(c1)OCCCO2 | 3.88%
O=C(Cn1nc(C(=O)O)c2ccccc2c1=O)Nc1ccc(F)cc1 | 8.44%
O=S(=O)(Nc1nnc(-c2ccccc2)s1)c1ccc(Cl)cc1 | 0.769%
CCn1nc(NC(=O)c2ccco2)c2cc3ccccc3nc21 | -0.887%
Cc1ccc(N2C(=O)C(CN3CCCC3)C2c2ccccc2)cc1 (stereo not shown) | -78.5%
CCOC(=O)c1ccc(N2C(=O)CC(C3CCCO3)C2=O)cc1 (stereo not shown) | -11.2%
Cl.OC(COCc1ccccc1)CN1CCc2ccccc2C1 (stereo not shown) | -25.7%
CCCCN(CCCC)CCCNC(=O)C1CC(c2ccc(C(F)(F)F)cc2)=NO1 (stereo not shown) | -72.3%
CN1CCN(c2ccc([N+](=O)[O-])cc2Cl)CC1 | -52.2%
CCn1c(Cn2nnc(-c3ccccc3)n2)nnc1SCC(=O)Nc1ccccc1 | -7.39%
CCN1CCN(c2nc3c(C)cccn3c(=O)c2/C=C(\C#N)S(=O)(=O)c2ccccc2)CC1 | -15.7%
O=C(CSc1nc(=O)n(CCCN2CCOCC2)c2c1CCCC2)Nc1cccc([N+](=O)[O-])c1 | -67.7%
O=C(COC(=O)/C=C/c1ccccc1Cl)NC1CCCC1 | 14.6%
Cc1ccccc1C(=O)Nc1cccc(-c2ccc3nncn3n2)c1 | -2.94%
CC(C)(C)c1ccc(OCCC(=O)OCC(=O)Nc2cccnc2Cl)cc1 | -2.33%
CN(Cc1ccccc1)C(=S)Nc1ccc2nc3n(c(=O)c2c1)CCCCC3 | -78.1%
Cc1ccc(NS(=O)(=O)c2ccc(C(=O)N3CCC3)cc2)cc1 | 15.7%
Cc1cccc(N2CCN(C(=O)C3CCC(=O)N(C4CC4)C3)CC2)c1C (stereo not shown) | 0.967%
O=C(CCN1C(=O)c2ccccc2C1=O)NCc1ccc(Cl)cc1 | -16.9%

Compound | hERG current change (%, negative = inhibition) at 10uM
CN(C)CCCN(C(=O)c1cc2ccccc2oc1=O)c1nc2ccc(F)cc2s1.Cl | -68.1%
CCOc1cc(/C=C(\C#N)C(N)=O)ccc1OCc1c(C)no[n+]1[O-] | -0.204%
O=C1c2ccccc2C(=O)N1CCc1nc(-c2cccnc2)no1 | -12.2%
O=C(NCCC(NS(=O)(=O)OCC(Cl)(Cl)Cl)c1ccccc1)C(F)(F)F (stereo not shown) | -16.4%
Cc1ccc(NC(=O)COc2coc(CN3CCN(Cc4ccccc4)CC3)cc2=O)cc1 | -73.3%
CCOC(=O)C1CCCN(C(=O)Cc2ccc(Cl)cc2)C1 (stereo not shown) | 6.9%
COc1ccc(CC2(CO)CCN(CC3=CC[C@H]4C[C@@H]3C4(C)C)CC2)cc1 | -58.7%
Cc1nc2cc(NS(=O)(=O)c3cccc(F)c3)ccc2s1 | 7.97%
CCOC(=O)c1c(S(=O)(=O)NCCc2ccc(OC)c(OC)c2)c(C)n(C)c1C | 4.97%
CCOc1cccc(C(=O)Nc2ccccc2N2CCN(C(=O)C(C)C)CC2)c1 | -70%
Cc1nc(-c2cccc(S(=O)(=O)N3CCC(C)CC3)c2)cs1 | -13.4%
CCOc1ccc(CNC(=O)CCC(=O)N2Cc3cccc(OC)c3Oc3ncccc32)cc1 | -44.3%
Nc1ccc(C(=O)Oc2ccc([N+](=O)[O-])cc2)cc1 | 10.9%
CCOc1ccc(S(N)(=O)=O)cc1-c1nc2c(C(C)(C)C)nn(C)c2c(=O)[nH]1 | 10.9%
CC(C)(C)c1ccc(C(=O)Nc2ccc(O)c3c(=O)cc(-c4ccccc4Cl)oc23)cc1 | -3.26%
Cc1ccc(N=C2C(=S)N(c3ccc(C)cc3)C(=N)N2/N=C/c2ccc(Cl)cc2)cc1 | -6.29%
CN(C)C1(CNC(=O)CC(NC(=O)c2ccccc2Cl)c2ccccc2)CCCCC1 (stereo not shown) | -31.3%
COc1ccc(OCC(=O)N/N=C/c2ccncc2)cc1 | 17.9%
CC1(C)Cc2c(cnn2-c2ccc(F)cc2)C(NC(=O)CCn2cncn2)C1 (stereo not shown) | -69.1%

— publication PMC4336329 (PLoS ONE, 2015)
